A number with no mark means an inactive call.

Common to all, as to assay: log2 ratio of Biotin-Ahx-Ub-VS probe labelling (fragment/DMSO); higher = less target engagement (more negative = stronger competition), active = hit call of the paper (q ≤ 0.05, log2 ratio ≤ -1)
Common to all, as to conditions: compound concentration: 200 uM; treatment time: 3 h

The target of one assay is T1, USP42 (UniProt Q9H9J4).
T1 sequence (whole entry): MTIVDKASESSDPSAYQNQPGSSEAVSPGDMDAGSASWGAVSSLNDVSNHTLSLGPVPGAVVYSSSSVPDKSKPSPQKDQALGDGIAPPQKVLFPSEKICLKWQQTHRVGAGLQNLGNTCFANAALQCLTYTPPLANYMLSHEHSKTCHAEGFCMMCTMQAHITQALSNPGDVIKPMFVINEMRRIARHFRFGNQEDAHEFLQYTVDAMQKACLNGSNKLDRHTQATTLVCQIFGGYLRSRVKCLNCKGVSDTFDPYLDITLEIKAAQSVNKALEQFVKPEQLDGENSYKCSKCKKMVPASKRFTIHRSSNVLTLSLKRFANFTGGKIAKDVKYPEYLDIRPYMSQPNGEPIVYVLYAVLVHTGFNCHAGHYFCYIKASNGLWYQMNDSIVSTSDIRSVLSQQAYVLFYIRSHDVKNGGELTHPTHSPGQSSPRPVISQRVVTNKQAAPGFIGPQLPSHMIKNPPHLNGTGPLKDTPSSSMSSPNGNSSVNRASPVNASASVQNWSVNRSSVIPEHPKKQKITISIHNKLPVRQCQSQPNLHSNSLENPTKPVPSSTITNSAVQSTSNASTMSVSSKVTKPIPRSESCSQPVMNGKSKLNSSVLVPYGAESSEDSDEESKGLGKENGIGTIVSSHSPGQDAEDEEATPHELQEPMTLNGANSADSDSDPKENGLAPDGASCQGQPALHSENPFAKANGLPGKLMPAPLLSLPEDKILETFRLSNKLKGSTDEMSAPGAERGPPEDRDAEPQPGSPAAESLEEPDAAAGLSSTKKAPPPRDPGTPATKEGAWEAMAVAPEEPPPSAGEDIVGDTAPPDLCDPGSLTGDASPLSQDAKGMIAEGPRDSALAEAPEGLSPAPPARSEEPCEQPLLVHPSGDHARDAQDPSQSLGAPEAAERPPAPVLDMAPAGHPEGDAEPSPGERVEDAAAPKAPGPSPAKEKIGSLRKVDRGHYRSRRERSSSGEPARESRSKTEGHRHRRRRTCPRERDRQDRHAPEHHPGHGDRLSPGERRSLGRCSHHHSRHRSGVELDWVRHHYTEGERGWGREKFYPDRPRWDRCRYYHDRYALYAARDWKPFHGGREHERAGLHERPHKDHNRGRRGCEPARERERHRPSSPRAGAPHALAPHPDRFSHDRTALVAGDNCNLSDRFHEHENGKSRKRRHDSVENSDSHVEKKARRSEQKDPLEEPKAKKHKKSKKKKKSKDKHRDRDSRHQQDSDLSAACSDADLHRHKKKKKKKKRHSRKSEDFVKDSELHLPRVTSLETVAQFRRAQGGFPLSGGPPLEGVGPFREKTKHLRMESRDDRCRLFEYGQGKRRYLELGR
In outline:
(§1)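 HEK293T lysate, 495 µg per sample in Tris/CHAPS/IGEPAL buffer with protease inhibitors, was treated in triplicate with fragment at 200 µM or vehicle for 3 h and then with Biotin-Ahx-Ub-VS at 0.5 µM final for 1 h. Labelled DUBs were NeutrAvidin-enriched, digested with LysC and trypsin, and run by diaPASEF LC-MS/MS. Spectronaut label-free quantities were global-median-normalised, and values are average log2 fragment/vehicle ratios by unpaired t-test on proteins with ≥2 unique peptides.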

The target in the next assay is USP46 (UniProt P62068). In outline: as §1
Chain of USP46 (P62068 whole entry): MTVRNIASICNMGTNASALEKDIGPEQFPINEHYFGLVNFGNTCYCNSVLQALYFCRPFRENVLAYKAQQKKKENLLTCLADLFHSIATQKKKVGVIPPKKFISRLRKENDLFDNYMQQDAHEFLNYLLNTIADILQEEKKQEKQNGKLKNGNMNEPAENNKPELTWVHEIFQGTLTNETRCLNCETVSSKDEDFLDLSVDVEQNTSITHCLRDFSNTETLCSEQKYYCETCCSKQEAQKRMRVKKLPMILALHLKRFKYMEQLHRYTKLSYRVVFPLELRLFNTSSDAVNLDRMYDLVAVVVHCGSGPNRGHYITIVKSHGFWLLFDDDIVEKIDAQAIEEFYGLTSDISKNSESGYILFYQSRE
The next assay concerns the target T2, USP47 (UniProt Q96K76).
T2 sequence (whole entry): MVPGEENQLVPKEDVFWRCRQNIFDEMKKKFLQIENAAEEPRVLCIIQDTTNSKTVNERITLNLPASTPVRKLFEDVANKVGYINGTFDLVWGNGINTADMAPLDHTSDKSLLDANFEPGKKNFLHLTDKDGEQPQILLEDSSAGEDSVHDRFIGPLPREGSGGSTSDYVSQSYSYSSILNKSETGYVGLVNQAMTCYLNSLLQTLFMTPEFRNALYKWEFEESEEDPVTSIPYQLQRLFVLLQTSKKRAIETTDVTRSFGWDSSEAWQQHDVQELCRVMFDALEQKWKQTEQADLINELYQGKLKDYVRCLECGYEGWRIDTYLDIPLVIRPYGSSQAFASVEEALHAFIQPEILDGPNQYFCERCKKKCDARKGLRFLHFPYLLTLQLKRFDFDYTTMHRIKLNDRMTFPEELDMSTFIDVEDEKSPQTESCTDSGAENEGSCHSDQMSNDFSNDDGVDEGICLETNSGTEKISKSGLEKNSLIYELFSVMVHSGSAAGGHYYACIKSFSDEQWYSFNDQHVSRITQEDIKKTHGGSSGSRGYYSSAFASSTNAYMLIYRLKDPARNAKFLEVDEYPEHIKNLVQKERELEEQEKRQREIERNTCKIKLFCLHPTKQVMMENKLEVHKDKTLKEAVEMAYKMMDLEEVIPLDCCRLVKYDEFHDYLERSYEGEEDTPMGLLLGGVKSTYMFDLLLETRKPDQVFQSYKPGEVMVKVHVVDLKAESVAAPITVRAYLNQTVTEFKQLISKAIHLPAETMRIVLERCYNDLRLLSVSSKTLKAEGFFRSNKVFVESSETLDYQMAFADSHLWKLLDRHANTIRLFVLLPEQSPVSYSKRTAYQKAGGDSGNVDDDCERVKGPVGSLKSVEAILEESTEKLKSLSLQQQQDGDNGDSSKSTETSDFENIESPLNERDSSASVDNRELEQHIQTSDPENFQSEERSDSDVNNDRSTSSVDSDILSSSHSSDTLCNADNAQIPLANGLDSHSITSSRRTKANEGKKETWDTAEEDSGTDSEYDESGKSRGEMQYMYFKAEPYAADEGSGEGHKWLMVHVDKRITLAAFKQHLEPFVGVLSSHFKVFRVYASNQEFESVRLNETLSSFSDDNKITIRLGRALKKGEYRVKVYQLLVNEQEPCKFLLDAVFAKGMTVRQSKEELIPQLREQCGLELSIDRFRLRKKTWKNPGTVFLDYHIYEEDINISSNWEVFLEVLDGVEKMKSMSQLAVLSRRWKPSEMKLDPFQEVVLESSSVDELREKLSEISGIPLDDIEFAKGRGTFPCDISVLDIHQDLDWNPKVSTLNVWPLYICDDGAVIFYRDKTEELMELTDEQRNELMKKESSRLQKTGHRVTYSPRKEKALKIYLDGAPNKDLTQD
The method in brief:
as §1

The target in another assay is T3, USP48 (UniProt Q86UV5).
T3 sequence (whole entry): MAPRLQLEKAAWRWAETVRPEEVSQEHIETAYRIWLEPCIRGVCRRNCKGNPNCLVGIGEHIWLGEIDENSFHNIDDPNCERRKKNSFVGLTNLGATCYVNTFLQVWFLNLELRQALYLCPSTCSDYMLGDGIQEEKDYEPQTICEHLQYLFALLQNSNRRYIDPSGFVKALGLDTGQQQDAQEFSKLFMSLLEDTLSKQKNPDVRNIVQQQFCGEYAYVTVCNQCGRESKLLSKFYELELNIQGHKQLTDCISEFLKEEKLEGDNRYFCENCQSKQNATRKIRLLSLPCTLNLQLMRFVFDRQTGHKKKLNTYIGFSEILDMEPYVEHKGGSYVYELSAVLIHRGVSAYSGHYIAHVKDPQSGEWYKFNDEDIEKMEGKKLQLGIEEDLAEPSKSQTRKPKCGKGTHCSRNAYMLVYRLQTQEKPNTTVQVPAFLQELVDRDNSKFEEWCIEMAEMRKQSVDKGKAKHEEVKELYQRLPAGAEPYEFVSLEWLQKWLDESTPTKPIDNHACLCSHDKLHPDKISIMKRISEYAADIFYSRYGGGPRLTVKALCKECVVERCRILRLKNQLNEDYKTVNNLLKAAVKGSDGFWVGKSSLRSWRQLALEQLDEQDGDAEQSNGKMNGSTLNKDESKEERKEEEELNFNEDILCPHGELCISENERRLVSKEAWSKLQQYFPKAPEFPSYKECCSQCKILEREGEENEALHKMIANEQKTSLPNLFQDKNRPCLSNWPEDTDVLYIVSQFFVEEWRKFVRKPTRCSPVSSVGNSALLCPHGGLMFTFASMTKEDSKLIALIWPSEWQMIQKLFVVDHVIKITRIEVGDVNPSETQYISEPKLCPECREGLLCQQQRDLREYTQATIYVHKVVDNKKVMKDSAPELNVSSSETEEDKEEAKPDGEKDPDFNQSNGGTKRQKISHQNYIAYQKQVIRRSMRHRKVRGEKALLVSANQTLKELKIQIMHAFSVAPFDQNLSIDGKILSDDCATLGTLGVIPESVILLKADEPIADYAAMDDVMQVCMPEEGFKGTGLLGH
In outline: as §1

In the next assay the target is T4, USP5 (UniProt P45974).
T4 sequence (whole entry): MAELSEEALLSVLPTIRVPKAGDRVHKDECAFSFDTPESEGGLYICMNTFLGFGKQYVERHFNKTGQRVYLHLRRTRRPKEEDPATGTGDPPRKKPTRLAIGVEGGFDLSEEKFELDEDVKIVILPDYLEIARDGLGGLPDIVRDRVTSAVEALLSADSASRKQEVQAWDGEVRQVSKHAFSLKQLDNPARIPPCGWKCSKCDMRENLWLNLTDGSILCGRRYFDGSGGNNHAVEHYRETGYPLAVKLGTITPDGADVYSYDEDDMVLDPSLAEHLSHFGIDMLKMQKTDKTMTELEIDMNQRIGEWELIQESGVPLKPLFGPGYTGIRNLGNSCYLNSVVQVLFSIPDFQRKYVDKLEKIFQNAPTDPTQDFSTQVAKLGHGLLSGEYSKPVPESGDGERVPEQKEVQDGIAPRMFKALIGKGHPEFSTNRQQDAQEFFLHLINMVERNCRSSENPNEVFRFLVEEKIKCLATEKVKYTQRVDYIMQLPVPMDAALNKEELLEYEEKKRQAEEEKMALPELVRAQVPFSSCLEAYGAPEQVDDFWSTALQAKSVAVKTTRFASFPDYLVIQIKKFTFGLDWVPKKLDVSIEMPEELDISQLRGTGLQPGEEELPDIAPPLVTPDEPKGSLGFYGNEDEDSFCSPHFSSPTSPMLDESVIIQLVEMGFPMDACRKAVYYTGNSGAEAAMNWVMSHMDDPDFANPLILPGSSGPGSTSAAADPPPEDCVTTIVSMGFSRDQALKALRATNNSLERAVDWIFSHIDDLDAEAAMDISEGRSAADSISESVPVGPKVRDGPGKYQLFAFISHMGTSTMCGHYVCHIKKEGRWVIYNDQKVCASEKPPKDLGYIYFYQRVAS
In outline:
as §1

A further assay has as its target USP54 (UniProt Q70EL1). In outline: as §1
For a further assay, the target named is USP7 (UniProt Q93009). The method in brief:
as §1

The next assay concerns the target T5, USP8 (UniProt P40818).
T5 sequence (whole entry): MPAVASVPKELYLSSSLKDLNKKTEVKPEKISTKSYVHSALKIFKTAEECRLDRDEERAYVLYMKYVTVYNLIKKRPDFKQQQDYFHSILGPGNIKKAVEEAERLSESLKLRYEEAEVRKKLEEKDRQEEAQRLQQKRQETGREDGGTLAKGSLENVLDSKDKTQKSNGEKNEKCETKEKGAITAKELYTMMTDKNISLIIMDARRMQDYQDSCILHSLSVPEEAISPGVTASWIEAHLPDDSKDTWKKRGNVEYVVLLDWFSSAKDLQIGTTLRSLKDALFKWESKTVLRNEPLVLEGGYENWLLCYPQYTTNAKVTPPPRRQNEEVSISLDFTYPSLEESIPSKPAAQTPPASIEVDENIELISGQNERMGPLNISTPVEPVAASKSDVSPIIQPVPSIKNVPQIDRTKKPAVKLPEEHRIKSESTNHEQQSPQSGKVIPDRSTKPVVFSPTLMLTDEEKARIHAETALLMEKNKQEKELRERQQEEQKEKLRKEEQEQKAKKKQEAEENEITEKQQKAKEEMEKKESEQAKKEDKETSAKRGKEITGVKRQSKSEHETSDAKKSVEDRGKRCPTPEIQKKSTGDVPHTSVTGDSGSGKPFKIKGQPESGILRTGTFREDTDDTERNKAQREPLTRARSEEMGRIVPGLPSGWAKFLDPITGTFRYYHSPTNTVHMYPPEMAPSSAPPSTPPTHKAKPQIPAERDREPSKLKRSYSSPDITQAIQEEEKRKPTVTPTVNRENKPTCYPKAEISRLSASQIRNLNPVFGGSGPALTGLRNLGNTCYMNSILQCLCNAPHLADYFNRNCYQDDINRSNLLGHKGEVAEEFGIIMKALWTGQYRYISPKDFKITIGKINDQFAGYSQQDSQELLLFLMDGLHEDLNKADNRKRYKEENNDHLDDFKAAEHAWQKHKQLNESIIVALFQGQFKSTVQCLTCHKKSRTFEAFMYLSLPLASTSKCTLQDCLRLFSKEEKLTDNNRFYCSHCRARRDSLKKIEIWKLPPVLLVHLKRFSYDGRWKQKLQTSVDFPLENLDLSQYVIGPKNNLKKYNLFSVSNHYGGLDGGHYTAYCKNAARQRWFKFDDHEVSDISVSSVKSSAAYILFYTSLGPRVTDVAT
The method in brief: as §1

A further assay deals with USP9X (UniProt Q93008). The method in brief:
as §1

The next assay deals with UniProt O00487. The method in brief: as §1
Chain of UniProt O00487 (O00487 whole entry): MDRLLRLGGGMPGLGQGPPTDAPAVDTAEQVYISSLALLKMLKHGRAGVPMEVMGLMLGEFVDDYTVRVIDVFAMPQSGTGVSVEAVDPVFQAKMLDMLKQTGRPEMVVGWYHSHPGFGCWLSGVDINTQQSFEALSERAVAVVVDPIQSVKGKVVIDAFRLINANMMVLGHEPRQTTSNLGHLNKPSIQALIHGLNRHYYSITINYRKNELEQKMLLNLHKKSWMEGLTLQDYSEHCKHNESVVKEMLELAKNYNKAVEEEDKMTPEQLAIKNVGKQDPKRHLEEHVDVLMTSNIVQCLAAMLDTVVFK

Chain of USP9X (Q93008 whole entry): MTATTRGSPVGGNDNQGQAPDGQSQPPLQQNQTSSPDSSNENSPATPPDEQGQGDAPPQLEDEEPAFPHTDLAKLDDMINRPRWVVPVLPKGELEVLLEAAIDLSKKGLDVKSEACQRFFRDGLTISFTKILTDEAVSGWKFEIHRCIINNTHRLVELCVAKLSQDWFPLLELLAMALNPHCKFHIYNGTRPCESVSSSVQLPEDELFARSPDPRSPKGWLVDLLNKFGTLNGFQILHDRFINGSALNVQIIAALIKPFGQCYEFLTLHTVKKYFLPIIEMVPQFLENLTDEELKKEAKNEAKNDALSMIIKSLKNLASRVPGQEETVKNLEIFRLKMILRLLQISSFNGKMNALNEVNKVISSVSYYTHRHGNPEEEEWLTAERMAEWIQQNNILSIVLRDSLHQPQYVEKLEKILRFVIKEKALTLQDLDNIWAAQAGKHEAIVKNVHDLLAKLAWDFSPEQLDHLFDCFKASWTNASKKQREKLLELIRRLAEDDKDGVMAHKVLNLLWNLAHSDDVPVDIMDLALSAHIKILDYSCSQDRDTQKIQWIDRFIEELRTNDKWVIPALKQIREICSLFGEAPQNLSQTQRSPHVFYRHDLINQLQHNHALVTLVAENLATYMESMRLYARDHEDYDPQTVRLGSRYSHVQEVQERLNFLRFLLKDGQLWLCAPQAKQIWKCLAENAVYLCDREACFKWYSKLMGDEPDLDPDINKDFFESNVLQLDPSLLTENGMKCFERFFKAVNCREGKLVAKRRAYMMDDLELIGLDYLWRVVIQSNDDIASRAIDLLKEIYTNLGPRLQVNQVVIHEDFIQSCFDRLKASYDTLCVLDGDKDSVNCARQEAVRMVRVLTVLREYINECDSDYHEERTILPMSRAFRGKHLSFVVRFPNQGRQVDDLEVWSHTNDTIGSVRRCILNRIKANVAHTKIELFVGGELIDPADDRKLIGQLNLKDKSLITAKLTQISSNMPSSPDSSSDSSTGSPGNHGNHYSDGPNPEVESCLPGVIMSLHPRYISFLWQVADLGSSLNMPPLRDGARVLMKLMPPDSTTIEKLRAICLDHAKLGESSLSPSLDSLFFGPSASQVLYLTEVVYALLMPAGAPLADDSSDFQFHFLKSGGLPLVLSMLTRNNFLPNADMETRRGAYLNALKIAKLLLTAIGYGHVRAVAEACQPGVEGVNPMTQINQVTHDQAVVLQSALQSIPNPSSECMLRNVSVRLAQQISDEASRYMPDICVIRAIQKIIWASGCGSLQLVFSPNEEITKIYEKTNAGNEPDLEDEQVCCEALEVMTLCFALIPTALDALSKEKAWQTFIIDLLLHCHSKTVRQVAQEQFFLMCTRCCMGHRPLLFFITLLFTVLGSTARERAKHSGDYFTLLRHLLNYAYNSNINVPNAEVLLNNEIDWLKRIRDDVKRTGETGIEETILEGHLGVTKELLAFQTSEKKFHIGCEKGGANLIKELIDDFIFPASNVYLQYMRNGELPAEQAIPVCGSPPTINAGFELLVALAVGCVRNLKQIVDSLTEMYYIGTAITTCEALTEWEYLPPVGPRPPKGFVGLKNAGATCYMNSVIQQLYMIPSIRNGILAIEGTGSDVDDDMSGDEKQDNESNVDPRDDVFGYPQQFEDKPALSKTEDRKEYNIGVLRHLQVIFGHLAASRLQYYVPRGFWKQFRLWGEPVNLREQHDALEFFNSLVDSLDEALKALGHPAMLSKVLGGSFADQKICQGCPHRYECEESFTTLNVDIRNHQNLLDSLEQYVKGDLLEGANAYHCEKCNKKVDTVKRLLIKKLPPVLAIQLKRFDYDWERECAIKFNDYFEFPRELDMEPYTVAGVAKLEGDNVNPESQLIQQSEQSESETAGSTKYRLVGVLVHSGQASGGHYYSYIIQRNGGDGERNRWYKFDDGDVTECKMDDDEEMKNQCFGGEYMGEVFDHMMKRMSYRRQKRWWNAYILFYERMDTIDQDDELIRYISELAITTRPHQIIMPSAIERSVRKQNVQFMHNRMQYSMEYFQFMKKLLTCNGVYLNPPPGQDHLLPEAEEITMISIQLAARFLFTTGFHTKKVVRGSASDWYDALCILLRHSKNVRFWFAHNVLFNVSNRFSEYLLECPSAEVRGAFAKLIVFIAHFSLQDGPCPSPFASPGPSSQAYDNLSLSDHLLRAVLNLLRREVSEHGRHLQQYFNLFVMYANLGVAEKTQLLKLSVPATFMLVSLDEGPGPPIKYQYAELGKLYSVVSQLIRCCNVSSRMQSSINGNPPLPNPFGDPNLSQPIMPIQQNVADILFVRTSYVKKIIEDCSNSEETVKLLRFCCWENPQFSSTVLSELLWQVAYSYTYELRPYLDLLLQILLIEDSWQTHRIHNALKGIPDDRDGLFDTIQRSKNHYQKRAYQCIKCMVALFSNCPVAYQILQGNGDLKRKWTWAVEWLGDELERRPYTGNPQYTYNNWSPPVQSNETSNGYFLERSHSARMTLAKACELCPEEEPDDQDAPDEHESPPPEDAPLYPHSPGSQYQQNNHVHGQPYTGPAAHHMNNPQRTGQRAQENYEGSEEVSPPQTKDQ
Chain of USP54 (Q70EL1 whole entry): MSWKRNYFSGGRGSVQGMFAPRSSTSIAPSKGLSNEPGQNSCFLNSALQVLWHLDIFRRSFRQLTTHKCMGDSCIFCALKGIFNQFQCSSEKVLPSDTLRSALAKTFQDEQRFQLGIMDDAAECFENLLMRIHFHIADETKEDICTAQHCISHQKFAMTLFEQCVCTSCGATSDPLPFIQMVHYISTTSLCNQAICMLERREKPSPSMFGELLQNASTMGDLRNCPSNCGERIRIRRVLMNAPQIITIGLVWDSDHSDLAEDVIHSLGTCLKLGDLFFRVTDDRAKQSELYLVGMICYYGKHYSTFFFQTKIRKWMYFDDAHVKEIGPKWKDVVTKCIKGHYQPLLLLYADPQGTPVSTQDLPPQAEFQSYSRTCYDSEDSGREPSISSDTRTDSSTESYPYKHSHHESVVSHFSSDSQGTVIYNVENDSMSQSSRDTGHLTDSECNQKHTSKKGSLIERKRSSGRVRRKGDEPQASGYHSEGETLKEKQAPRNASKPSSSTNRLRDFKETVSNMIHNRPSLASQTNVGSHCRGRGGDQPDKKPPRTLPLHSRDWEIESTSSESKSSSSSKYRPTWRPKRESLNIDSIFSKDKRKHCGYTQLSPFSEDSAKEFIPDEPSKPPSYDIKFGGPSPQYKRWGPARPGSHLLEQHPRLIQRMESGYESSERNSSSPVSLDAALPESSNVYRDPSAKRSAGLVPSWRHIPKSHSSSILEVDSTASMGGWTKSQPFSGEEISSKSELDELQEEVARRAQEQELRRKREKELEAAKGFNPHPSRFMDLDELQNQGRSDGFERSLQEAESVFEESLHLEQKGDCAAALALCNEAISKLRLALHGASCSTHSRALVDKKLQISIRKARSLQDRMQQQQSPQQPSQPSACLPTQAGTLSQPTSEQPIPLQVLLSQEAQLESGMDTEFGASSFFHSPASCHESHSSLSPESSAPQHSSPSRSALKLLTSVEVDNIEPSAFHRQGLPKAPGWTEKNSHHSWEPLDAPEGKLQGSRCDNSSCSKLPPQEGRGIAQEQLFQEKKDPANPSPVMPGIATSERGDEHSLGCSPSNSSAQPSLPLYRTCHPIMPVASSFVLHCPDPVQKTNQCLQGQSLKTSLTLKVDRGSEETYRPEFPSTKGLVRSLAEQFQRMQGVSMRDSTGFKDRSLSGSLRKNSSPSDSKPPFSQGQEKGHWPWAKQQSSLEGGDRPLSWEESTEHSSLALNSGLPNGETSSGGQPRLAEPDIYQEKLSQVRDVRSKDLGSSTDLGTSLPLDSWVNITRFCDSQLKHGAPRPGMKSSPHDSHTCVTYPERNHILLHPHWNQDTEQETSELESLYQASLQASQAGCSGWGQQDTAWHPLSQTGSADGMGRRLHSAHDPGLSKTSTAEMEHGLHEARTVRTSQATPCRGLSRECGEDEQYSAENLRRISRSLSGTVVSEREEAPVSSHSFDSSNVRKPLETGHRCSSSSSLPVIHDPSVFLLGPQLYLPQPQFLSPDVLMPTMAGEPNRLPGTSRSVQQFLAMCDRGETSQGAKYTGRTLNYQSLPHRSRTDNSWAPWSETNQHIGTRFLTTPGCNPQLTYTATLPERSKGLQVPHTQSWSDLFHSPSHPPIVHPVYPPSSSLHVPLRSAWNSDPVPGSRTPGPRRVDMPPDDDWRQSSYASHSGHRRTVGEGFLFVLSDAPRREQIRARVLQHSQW

With `COc1cccc(CN(C)C(=O)CCl)c1`, the “log2 ratio of Biotin-Ahx-Ub-VS probe labelling” value in the assay with USP42 is -0.309; in the assay with USP46, -0.0667; in the assay with USP47, -0.35; with USP48 it was -0.935; in the assay with USP5, 0.462; with USP54, 0.00406. The “log2 ratio of Biotin-Ahx-Ub-VS probe labelling” value with USP7 is -1.43 (active); in the assay with USP8, 0.148; in the assay with USP9X, 0.0455; with UniProt O00487, 0.0127.

Source of the values: the supplement of paper PMC11732987, “Enantioselective OTUD7B fragment discovery through chemoproteomics screening and high-throughput optimisation” (Communications Chemistry, 2025).
